In the supplement of paper PMC6555819:

Test system: PPARg:RXRa 90nM:30nM, anti-RXR (NR concentration 90 nM, RXRa partner concentration 30 nM)
Assay: PBM binding z-score (relative to random genomic background probes); higher = stronger binding; sequences stand for … in GC…GCGATTGACAGCGTAGAATGAAGG
Outline: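 Binding z-scores were set against random background probes. The data came from custom Agilent 4×180K protein-binding microarrays carrying double-stranded probes with 34-nt variable regions, incubated 1 h with ligand-free nuclear receptor dimers. Partner-specific antibodies detected binding, and scanned fluorescence was regression-normalized.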

Sequence	PBM binding z-score
TGTAGTTGGTCAAAGGTCACACACTCGAAATGCG	11.7
GCGACTGGGGCACCAGCAGGTTACCATAACTTAA	0.564
CCTATTAGTTGACCATAAGGGCAACCGGAGCTCG	0.171
CCTACTGGGCCCTCAGGTCATTGATATCAACGTT	0.433
AACTCTAGGTAAAGTTCAGTGAAAGATCGATAGA	4.53
TCTATTAGTTGAAGCGCAACCGACGAGTCCGTTT	2.67
TCTATTAGTTTAAGGGCAACCGACGAGTCCGTTT	3.18
TAGCCTAGGTCAGATCGGGTCAGTATACGCTATA	1.08
GCGACTGGGGCATCAGCAGATTACCATAACTTAA	0.0962
TGTCAAAGTTCAAATGTAACGTAAGTATCCACAC	6.93
ATACCAAGCTGATCGTGAGGTCGTTGATACTAAC	-0.0126
CCCAGTAGGTTATGGGGCATTCAGGCAACGGTGA	5.66
TAGCCGAGGTCAGATCGGGCCAGTATACGCTATA	2.17
AATACAGGGTCATCGGAGGCCAGAGTACGCACAG	4.8
CCTTACGGGTCTCGAGGTTATAGCACGACGAGCG	-0.392
CCTGCTAGGTCATAGTCAGCTAATCTACAGTATG	1.32
GCGGCTAGGTCAACTGATGGTCAGCTAAAGCTCG	1.44
CGTACAGGGTCAGCTAGGCCAGAGTAGGGACGGC	1.84
ATCTCAAGGTAACAAGTTCAGTGAAAGAGAGGAC	1.03
ATCTAAAGGTCGAGGTGAGTATAGAGAAAGGGAA	3.16
AGACAAAGTTCACTAGGTAACGTAAGATTCAGCT	4.7
CCTTACGGCTCACTGACAGGTTATAGCATTTGGA	0.0518
